Bioassay records deposited in PubChem BioAssay by National Center for Advancing Translational Sciences (NCATS).
Rows were chosen to be rich in hits. Some 5% of all compounds tested hit in one or more screens of this group.
Vaccinia mCherry: vaccinia inhibition (mCherry reporter). Vaccinia virus mCherry reporter infection, fluorescence. Potency, µM (top dose mostly 36.5 µM), hits mostly inhibitors. 0.63% of 310,000 active. AID 720579; calls by dose curve; tested in A549 cells; also: nearly all actives have a fitted effect of over 35% in size
LmPK inh: inhibitors of Leishmania mexicana pyruvate kinase | Q27686 | purified LmPK, Kinase-Glo ATP luminescence, 1 h | Potency, µM (series often up to 57.5 µM), hits mostly inhibitors | 0.37% of 290,000 active
Target sequence (Q27686 whole entry, looked up): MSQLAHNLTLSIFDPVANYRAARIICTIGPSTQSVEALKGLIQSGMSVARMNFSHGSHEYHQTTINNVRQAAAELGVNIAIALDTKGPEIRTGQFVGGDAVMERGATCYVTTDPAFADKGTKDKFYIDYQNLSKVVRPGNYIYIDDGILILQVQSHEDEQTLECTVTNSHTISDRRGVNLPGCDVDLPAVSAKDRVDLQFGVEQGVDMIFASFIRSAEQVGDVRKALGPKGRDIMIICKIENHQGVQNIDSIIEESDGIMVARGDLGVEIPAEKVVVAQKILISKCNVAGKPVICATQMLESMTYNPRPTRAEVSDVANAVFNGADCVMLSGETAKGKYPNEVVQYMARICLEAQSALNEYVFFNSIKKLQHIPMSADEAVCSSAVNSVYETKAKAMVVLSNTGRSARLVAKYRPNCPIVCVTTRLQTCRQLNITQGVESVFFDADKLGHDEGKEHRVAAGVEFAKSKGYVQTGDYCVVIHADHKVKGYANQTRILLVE
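Purified LmPK (0.1 nM) converted ADP (0.1 mM) to ATP with PEP (0.5 mM) in imidazole buffer pH 7.2 with KCl and MgCl2, 1 h at room temperature. ATP was read by Kinase-Glo luminescence; data normalized to uninhibited and no-enzyme controls.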
Vaccinia Venus: inhibitors of vaccinia virus (Venus reporter). 0.46% of 330,000 active. Vaccinia virus Venus reporter expression, fluorescence. Potency, µM (top dose mostly 36.5 µM), actives largely listed as inhibitors; calls by dose curve; tested in A549 cells; also: nearly all actives have a fitted effect of over 30% in size
HCMV antiviral: human cytomegalovirus inhibition; HFF cells, HCMV-luciferase reporter, 72 h; hits give low values; activity change, negative = inhibition, % at 57.5 µM; 4.5% of 410,000 active; in the data active = activity change below about -60%; inconclusive = no clear call, values can overlap the other calls; inactive = above about -39%
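HFF cells seeded 16 h at 37C, treated with compounds, infected with luciferase-reporter HCMV at MOI 1 PFU/cell; luciferase read at 72 h post infection, normalized to buffer-only and Salinomycin controls.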
TbPYK inhibitor: inhibitors of Trypanosoma brucei pyruvate kinase; TbPYK enzyme, Kinase-Glo Plus ATP luminescence, 45 min; 0.12% of 410,000 active; Potency, µM (doses to about 76.8 µM), hits mostly inhibitors; Q57TT1; also: nearly all actives have a fitted effect of over 50% in size
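Readout: single end-point luminescence (Kinase-Glo Plus, 10 min). Reaction conditions were TbPYK/substrate plus 130 uM ADP, 45 min at RT, pH 7.2 TEA buffer. No-enzyme wells served as controls, and data were normalized before concentration-response fitting.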
A number is an active result; - = inactive; ? = inconclusive; . = not tested or not shown; ! = not active in a repeat; [ ] = remark or other dose. Unless noted, calls follow the shape of the dose curve; as a rule, active = well fitted curve in the direction sought with a large enough effect; inconclusive = small, poorly fitted or top-dose-only effect, or another doubt; inactive = no such curve, though single readings can be large; an effect the other way counts as inactive or inconclusive.

SMILES	Vaccinia mCherry	LmPK inh	Vaccinia Venus	HCMV antiviral	TbPYK inhibitor
Cn1c(CCN2CCOCC2)nc2cc(NS(=O)(=O)c3ccccc3)ccc21	-	-	-	-	-
Nc1cc(S(=O)(=O)N2CCOCC2)ccc1Oc1cccc(Br)c1	-	.	-	-77	-
Cc1cnc(NC(=O)c2ccc(OCC3CCCO3)cc2)s1 (stereo unspecified)	-	-	-	-	-
CCc1ccc(-n2nc(C)c3c2NC(=O)CSC3c2ccc(C(=O)OC)cc2)cc1 (stereo unspecified)	-	.	-	-	-
COc1ccc2nc(NC(=O)c3nc(SC(C)C)ncc3Cl)sc2c1	-	.	-	-	-
COC(=O)c1cc(S(=O)(=O)N2CCN(c3ccc(C(C)=O)cc3)CC2)c[nH]1	.	-	.	-	-
COc1ccccc1CNC(=O)CSc1ccsc1[N+](=O)[O-]	.	-	.	-	-
CC(C)(C)OC(=O)NCCCCCNC(=O)c1nc[nH]c1C(=O)NCc1ccc(CNC(=O)OC(C)(C)C)cc1	?	.	?	-95	-
O=C(CS(=O)(=O)c1ccccc1)Nc1nc2ccccc2s1	.	-	.	-	-
CCN(CC)C(=O)c1sc(NC(=O)C2c3ccccc3Oc3ccccc32)c(C(=O)OC(C)C)c1C	-	.	-	-	-
CCCCN(CC)CCNC(=O)Cn1cc2c(n1)-c1c(oc(C(=O)N3CCCC3)c1C)CC2	-	-	-	-61.5!	-
COc1cc2cc(C(=O)N3CCN(Cc4ccc5c(c4)OCO5)CC3)[nH]c2cc1OC	.	-	.	-92	-
O=C(NCC(c1ccco1)N1CCc2ccccc2C1)c1ccc(F)cc1 (stereo unspecified)	-	.	-	-	-
NS(=O)(=O)c1ccc(CCNC(=O)c2ccccc2Cc2ccccc2)cc1	.	-	.	-60.7	-
CCCC/C(=N/O)c1c(C)[nH]c2ccccc12	-	-	-	-	-
COc1ccc(S(=O)(=O)N(CC(=O)NCc2ccccc2)c2ccc(C)cc2)cc1OC	-	.	-	-105.0	-
c1ccc(CNc2ncnc3ccccc23)cc1	-	-	?	-97!	-
CCSc1nnc(NC(=O)NC(C)(C(F)(F)F)C(F)(F)F)s1	-	-	?	-67.2	-
Cc1cc(SCC(=O)N/N=C/c2ccc(O)c(O)c2O)c(C)cc1Br	13µM	-	?	-	-
O=C(Nc1ccccc1)OCCOc1ccccc1	.	-	.	-	-
COc1cccc(-n2c(O)c(C=NCCN3CCNCC3)c(=O)[nH]c2=S)c1	-	-	-	-	-
CN(C)CCNc1ccc2nnn3c4ccc(O)cc4c(=O)c1c23	?	.	?	-88	-
COc1cccc(NC(=O)Nc2cc(-c3cn4cccnc4n3)ccc2C)c1	-	.	-	-	-
COc1ccc(N(CC(=O)Nc2ccc(Cl)cc2C)S(=O)(=O)c2ccccc2)c(OC)c1	-	.	-	-71	-
CCc1nc(NCCc2ccccn2)c2nnn(Cc3ccccc3F)c2n1	-	-	?	-	-
SMILES	Vaccinia mCherry	LmPK inh	Vaccinia Venus	HCMV antiviral	TbPYK inhibitor
CCC(=O)NC(c1ccc(C)cc1)c1cc([N+](=O)[O-])c2cccnc2c1O (stereo unspecified)	11µM	-	?	-97	?
COC(=O)c1ccccc1S(=O)(=O)N1CCCC(c2nc3c(nnn3Cc3ccc(C)cc3)c(=O)[nH]2)C1 (stereo unspecified)	-	-	-	-77.5	-
Nc1ccc(S(=O)(=O)c2cccc(N)c2)cc1	-	-	-	-	-
COc1ccc(Cl)cc1-c1cc(C(=O)NCc2ccccc2)[nH]n1	-	.	-	-	-
CC1(C(=O)Nc2ccc3c(c2)OCO3)Cc2c(-c3ccccc3)ccnc2O1 (stereo unspecified)	-	.	-	-	-
CC(C)c1ccc(/C=C(\c2nc3ccccc3[nH]2)S(=O)(=O)c2ccccc2)cc1	8.9µM	-	10µM	-101	-
O=C1Nc2ccccc2C1Cc1ccc(Br)cc1 (stereo unspecified)	-	.	-	-	-
CCN(CC)S(=O)(=O)c1ccc(O)c(C(=O)OCC(=O)N2CCCC2)c1	-	-	-	-	-
C[C@]12CC[C@@H]3c4ccc(O)cc4CC[C@H]3[C@@H]1CCC2=O	-	-	-	-	-
O=C(CSc1nc2ccc(Cl)cc2[nH]1)N1CCN(C(=O)c2ccco2)CC1	-	-	-	-65	?
Cc1cccc(OCC(=O)N(Cc2ccc(C(C)(C)C)cc2)Cc2ccco2)c1	-	.	-	-81.7	-
CC(C)C(=O)Nc1nc(-c2ccc3c(c2)CCN3C(=O)C2CC2)cs1	-	-	-	-	-
Cc1ccc(S(=O)(=O)N(CC(=O)Nc2ccc(Cl)c([N+](=O)[O-])c2)C2CCCCC2)cc1	?	-	?	-77	-
Nc1ncnc2c1ccn2[C@H]1CN(Cc2ccc3c(c2)OCO3)C[C@@H](CO)O1	-	.	-	-	-
CCCOc1ccc(-c2c(C(=O)N/N=C/c3ccccc3OCC)nnn2-c2nonc2N)cc1	?	-	-	-	-
O=C(NCc1ccccc1)c1ccc2c(c1)N(Cc1ccc(F)cc1)CCS2	-	.	-	-	-
CCSC(SCC)[C@H](O)[C@@H](O)[C@H](O)[C@H](O)CO	-	-	-	-65	-
Cc1ccc(/C=N/NC(=O)c2ccc(-c3ccccc3)cc2)o1	-	-	-	-	-
Cc1ccc2c(c1)C(=O)C(=O)N2Cc1ccc(OC(C)C)cc1	-	.	?	-76	-
CCOC(=O)c1c(C)n(-c2ccc(C)cc2)c2ccc(OCC(O)CNCCCO)cc12 (stereo unspecified)	?	-	-	-75	-
COc1cc(NC(=S)NCCc2ccc(S(N)(=O)=O)cc2)c(OC)cc1Cl	.	-	.	-61	-
CCN(C(=O)c1ccc(=O)n(C)n1)c1c(N)n(Cc2ccccc2)c(=O)[nH]c1=O	-	.	-	-77	-
CCCc1nnc(NC(=O)c2nc(S(=O)(=O)Cc3ccc(C)cc3)ncc2Cl)s1	-	-	-	-107!	-
Cc1cc(=O)oc2cc(OCC(=O)NC3CCCCC3)c(Cl)cc12	-	.	-	-	-
O=C(CCS(=O)(=O)Cc1ccccc1)Nc1ncc([N+](=O)[O-])s1	-	-	?	-96.0	-
SMILES	Vaccinia mCherry	LmPK inh	Vaccinia Venus	HCMV antiviral	TbPYK inhibitor
O=C(CSc1nc(Cc2ccccc2)nc2ccccc12)Nc1ccc2c(c1)OCCO2	-	-	-	?	-
CCOc1ccccc1NC(=O)C(=O)N/N=C/c1cc(Br)ccc1O	?	-	-	-101	-
O=C(Cn1cnc2c(nnn2-c2ccc(F)cc2)c1=O)NCC1CCCO1 (stereo unspecified)	-	-	-	-	-
Cc1cc(C)c(NC(=O)C2=CCN(S(=O)(=O)c3ccc(F)cc3)CC2)c(C)c1	-	-	-	-	-
C/C(=N\NC(=O)c1ccc(CN2CCc3ccccc3C2)cc1)c1ccccc1O	?	-	-	-96	-
CCCCn1c(N)c(N(C)C(=O)c2cn(-c3ccccc3)nc2-c2ccccc2)c(=O)[nH]c1=O	.	.	.	-	-
O=C(Nc1nccs1)C1CC(=O)N(c2ccccc2Cl)C1 (stereo unspecified)	.	-	.	-	-
O=C(C[C@H]1CC[C@H]2[C@@H](COC[C@@H](O)CN2C(=O)c2cnccn2)O1)NCc1ccc(Oc2ccccc2)cc1	-	.	-	-68	.
C/C(CC(=O)Nc1ccc(C)c(Cl)c1)=N\NC(=O)Cc1cccs1	-	-	-	-	-
